Experimental data from ChEMBL document CHEMBL1157539, “Thousands of chemical starting points for antimalarial lead identification” (Nature, 2010).

Legend:
Type in all cases: functional
[1] = tested on: Plasmodium falciparum; test: GSK_TCMDC: Inhibition of Plasmodium falciparum 3D7 in whole red blood cells, using parasite LDH activity as an index of growth. Test compounds present at 2uM
[2] = tested on: Plasmodium falciparum; test: GSK_TCMDC: Inhibition of Plasmodium falciparum Dd2 in whole red blood cells, using parasite LDH activity as an index of growth. Test compounds present at 2uM
[3] = tested on: HepG2; test: GSK_TCMDC: Percent inhibition of human HepG2 cell line. Test compounds present at 10uM.

Row | Compound | Inhibition [1] [%] | Inhibition [2] [%] | Inhibition [3] [%]
1 | CN(N=Cc1ccccc1)C(=N)NCCCC#Cc1cccc(CN2CCCC2)c1 | 89 | 3 | 16
2 | CN1CCCN(Cc2cccc(-c3ccc(NC(=O)c4ccc(Cl)cc4)cc3)c2)CC1.O=C(O)C(F)(F)F | 97 | 35 | 31
3 | COc1ccccc1-c1csc(C(=O)NC2CCCCN(Cc3ccc(C(C)(C)C)cc3)C2)c1.O=C(O)C(F)(F)F (centres undefined) | 99 | 8 | 13
4 | O=C(NCCCCCN1CCCN(C(=O)Nc2ccc(Cl)c(C(F)(F)F)c2)CC1)C1CC1c1ccc(Cl)c(Cl)c1 (centres undefined) | 100 | 1 | 41
5 | CC(C)c1ccc(OCC(O)CN(C)C(C)C(O)c2ccccc2)c(Br)c1.Cl (centres undefined) | 95 | 97 | 36
6 | Cc1nc(-c2ccncc2)sc1C(=O)Nc1ccc(Cl)cc1C(=O)Nc1ccc(Cl)cc1 | 98 | 47 | 2
7 | CC(Cc1ccc(OCCN2CCN(c3ccc(Cl)cc3)CC2)cc1)NCC(O)c1cccc(C(F)(F)F)c1.Cl (centres undefined) | 99 | 96 | 97
8 | CC(C)c1ccc(C=CC(=O)N2CCC(CCN3CCC(c4c[nH]c5ccccc45)CC3)CC2)cc1 | 93 | 11 | 85
9 | Cc1ccc(NC(=S)NC2CCN(CCCCCNC(=O)/C=C/c3ccc(Cl)c(Cl)c3)CC2)cc1Cl | 100 | 56 | 45
10 | O=C(O)C(F)(F)F.O=S(=O)(NCCN1CCCC1)c1cccc(-c2cccc(CNCc3ccsc3)c2)c1 | 100 | 55 | 69
11 | CC(C)(CNCc1cccc(Oc2cccc(C(F)(F)F)c2)c1)c1nc(-c2ccnc(N)n2)c(-c2ccc(Cl)c(O)c2)[nH]1.Cl | 99 | 98 | 23
12 | CCN(CC)C(=O)C1CCN(C(C(=O)N2CCN(CC(=O)N3CCCC3)CC2)c2cc3ccccc3o2)CC1 (centres undefined) | 98 | 4 | 0
13 | COc1cc(C(=O)NC2CCc3ccccc32)cc(Cl)c1OC (centres undefined) | 85 | 60 | 12
14 | CCCc1cc(OC)c(C[C@@H]2c3cc(O)c(Cl)cc3CCN2C)cc1OC.Cl | 98 | 98 | 3
15 | CON(C)C(=O)[C@@H](CCCCNC(=O)OCc1ccccc1)NC(=O)OC(C)(C)C | 98 | 0 | 5
16 | COCc1nc(N)nc(N)c1-c1ccc(Cl)c(Cl)c1 | 84 | 1 | 4
17 | COC(=O)[C@@H](NC(=O)[C@H](CC(C)C)Nc1ccc(C#N)c2ccccc12)c1ccc(O)cc1.O=C(O)C(F)(F)F | 98 | 87 | 4
18 | CSc1ccc(NC(=O)Nc2cc(C)nc3ccccc23)cc1 | 100 | 23 | 7
19 | CN(C)CCCNCc1ccc(-c2ccc(C(F)(F)F)cc2)cc1 | 96 | 35 | 30
20 | CC(C)CCn1c(Sc2ccc(C#N)c([N+](=O)[O-])c2)nnc1-c1cccc(Cl)c1 | 96 | 82 | 33
21 | Cl.O=C(Nc1ccc(SC(F)(F)F)cc1)Nc1ccnc2ccccc12 | 95 | 42 | 26
22 | CC(=O)N(C)c1cccc(CNc2cc(C)nc(Nc3ccc(C)cc3)n2)c1 | 97 | 21 | 8
23 | O=C(Nc1ccc(-c2ccc(-c3nc4cc(C(F)(F)F)ccc4[nH]3)s2)cc1)c1c[nH]cn1 | 92 | 61 | 66
24 | CCN(CC)/C(=N/C(=N)NCc1ccc(Cl)cc1Cl)NCCCCCCN/C(=N\C(=N)NCc1ccc(Cl)cc1Cl)N(CC)CC | 100 | 99 | 16
25 | Cl.O=C(CCCCCCc1ccccc1)Nc1ccc2nc3c(c(NCc4ccccc4)c2c1)CCCC3 | 100 | 98 | 19
26 | O=c1cc(NCCCNCc2cc(Cl)cc(Cl)c2OCc2ccc(Cl)cc2)[nH]c2ccccc12 | 98 | 53 | 6
27 | O=C(NCc1cccs1)[C@H](Cc1ccccc1)Nc1ccnc(NCC2CCCCC2)n1.O=C(O)C(F)(F)F | 83 | 67 | 5
28 | CCOc1cc(CC)ccc1C1CCN(CCN2CCC(NC(=O)c3ccc(-c4ccc(C#N)cc4)cc3)CC2)CC1 | 100 | 71 | 32
